“And” between values parts separate entries of the source, which are not always exact repeats. Equal values may be shown once. A number with no mark means an inactive call. Records with an inconclusive call do not appear. A call without a number means that no potency is given here. The source made the active and inactive calls. Unless noted, the call rests on the fitted dose curve; in most records, active means well fitted curve in the direction sought with a large enough effect in the repeat runs; inconclusive means weak or mixed curves; inactive means no such curve, though single readings can be large; an effect the other way counts as inactive or inconclusive.
Assays:
[1] = qHTS assay for small molecule agonists of the p53 signaling pathway (AID 651631; calls by dose curve; further: nearly all actives have a fitted effect of over 15% in size; further: potency means the concentration at half of the fitted maximal effect)
How it was run: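 p53RE-bla HCT-116 cells; compounds 16 h, 37 °C; LiveBLAzer B/G FRET substrate 2 h RT; fluorescence intensity read-out, qHTS format.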

[2] = qHTS assay for small molecules that induce genotoxicity in human embryonic kidney cells expressing luciferase-tagged ATAD5 (AID 651632); further: nearly all actives have a fitted effect of over 15% in size
How it was run: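 Luminescent reporter readout, HEK293T ATAD5-luc line: 16 hr drug exposure (37C, 5% CO2) followed by Amplite, 30 min RT.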

[3] = qHTS assay for small molecule agonists of the p53 signaling pathway - cell viability (AID 651633; calls by dose curve;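 further: p53RE-bla HCT reporter cells with a stable beta-lactamase p53 reporter; series mostly up to about 83 µM; nearly all actives have a fitted effect of over 30% in size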)
How it was run: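 p53RE-bla cells, seeded at 4,000 per well and rested 5 h at 37 C/5% CO2, received compounds in DMSO for 16 h at 37 C. CellTiter-Glo was then added, and luminescence was read after 30 min at room temperature to gauge cytotoxicity.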

[4] = qHTS assay for small molecules that induce genotoxicity in human embryonic kidney cells expressing luciferase-tagged ATAD5 - cell viability (AID 651634; calls by dose curve; further: nearly all actives have a fitted effect of over 25% in size)
How it was run: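 Viability read: CellTiter-Fluor fluorescence, 30 min at 37C. Cells: HEK293T, luciferase-tagged ATAD5. Exposure: 15.5 hr, 37C, 5% CO2, compound or DMSO vehicle.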

[5] = qHTS assay for small molecule disruptors of the mitochondrial membrane potential - cell viability (AID 720634; calls by dose curve;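 further: human HepG2 liver cancer cells; series mostly up to about 83 µM; nearly all actives have a fitted effect of over 20% in size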)
How it was run: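 HepG2, 1 hr compound, 37 C. ATP luminescence via CellTiter-Glo, 30 min RT, same well as m-MPI.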

[6] = qHTS assay for small molecule disruptors of the mitochondrial membrane potential (AID 720635); further: potency means the concentration at half of the fitted maximal effect
How it was run: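 HepG2 cells (2,000/well) attached overnight at 37C, then took compound for 1 hr at 37C, 5% CO2. Mito-MPS dye was added for 30 min; fluorescence was read at 490/535 nm (monomers) and 540/590 nm (aggregates).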

[7] = qHTS assay to test for compound auto fluorescence at 590 nm (red) in HepG2 cells (AID 720674)
How it was run: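 Intrinsic compound fluorescence in the red window (Ex/Em 540/590 nm) is measured in attached HepG2 cells exposed for 1 hr, DMSO vehicle as baseline, benchmarked to Rose Bengal sodium.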

[8] = qHTS assay to test for compound auto fluorescence at 535 nm (green) in HepG2 cells (AID 720675)
[9] = qHTS assay to test for compound auto fluorescence at 460 nm (blue) in HEK293 cells (AID 720678); further: potency means the concentration at half of the fitted maximal effect
How it was run: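 After cell attachment (4-5 hr, 37C), compounds were pinned onto HEK293 monolayers in 10% dialyzed FBS medium. The blue channel (405/460 nm) was read following overnight culture. Equivalency was calculated against triamterene.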

[10] = qHTS assay to test for compound auto fluorescence at 590 nm (red) in HEK293 cells (AID 720679)
How it was run: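 Plates of HEK293 cells (10% dialyzed FBS) are treated with 23 nL compound or DMSO vehicle after a 4-5 hr attachment period, incubated overnight at 37C, and read for red fluorescence at 540/590nm.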
Tags describe the fitted curve by direction and shape or compound fluorescence and quenching.

## CC(C)(O)C(=O)c1ccc(OCCO)cc1
[1]
  Potency: inactive
[2]
  Potency: inactive
[3]
  Potency: inactive
[4]
  Potency: inactive
[5]
  Potency: inactive
[6]
  Potency: inactive
[7]
  outcome: inactive
[8]
  outcome: inactive
[9]
  Potency: inactive
[10]
  outcome: inactive

## CC(=O)O[C@H](CC(=O)[O-])C[N+](C)(C)C
[1]
  Potency: inactive
[2]
  Potency: inactive
[3]
  Potency: inactive
[4]
  Potency: inactive
[5]
  Potency: inactive
[6]
  Potency: inactive
[7]
  outcome: inactive
[8]
  outcome: inactive
[9]
  Potency: inactive
[10]
  outcome: inactive

## NC(CS)C(=O)O (stereo not given)
[1]
  Potency: inactive
[2]
  Potency: inactive
[3]
  Potency: inactive
[4]
  Potency: inactive
[5]
  Potency: inactive
[6]
  Potency: inactive
[7]
  outcome: inactive
[8]
  outcome: inactive
[9]
  Potency: inactive
[10]
  outcome: inactive

## CC(=O)N[C@@H](CCC(N)=O)C(=O)O
[1]
  Potency: inactive
[2]
  Potency: inactive
[3]
  Potency: inactive
[4]
  Potency: inactive
[5]
  Potency: inactive
[6]
  Potency: inactive
[7]
  outcome: inactive
[8]
  outcome: inactive
[9]
  Potency: inactive
[10]
  outcome: inactive

## O=C1OC(=O)c2cc([N+](=O)[O-])ccc21
[1]
  Potency: inactive
[2]
  Potency: inactive
[3]
  Potency: inactive
[4]
  Potency: inactive
[5]
  Potency: inactive
[6]
  Potency: inactive
[7]
  outcome: inactive
[8]
  outcome: inactive
[9]
  Potency: inactive
[10]
  outcome: inactive

## CCCCCCCCCCCl
[1]
  Potency: inactive
[2]
  Potency: inactive
[3]
  Potency: inactive
[4]
  Potency: inactive
[5]
  Potency: inactive
[6]
  Potency: inactive
[7]
  outcome: inactive
[8]
  outcome: inactive
[9]
  Potency: inactive
[10]
  outcome: inactive

## O=C(O)c1ccccc1S
[1]
  Potency: inactive
[2]
  Potency: inactive
[3]
  Potency: inactive
[4]
  Potency: inactive
[5]
  Potency: inactive
[6]
  Potency: inactive
[7]
  outcome: inactive
[8]
  outcome: inactive
[9]
  Potency: inactive
[10]
  outcome: inactive

## Nc1cc(C(Cl)=C(Cl)Cl)c(S(N)(=O)=O)cc1S(N)(=O)=O
[1]
  Potency: inactive
[2]
  Potency: inactive
[3]
  Potency: inactive
[4]
  Potency: inactive
[5]
  Potency: inactive
[6]
  Potency: inactive
[7]
  outcome: inactive
[8]
  outcome: inactive
[9]
  Potency: inactive
[10]
  outcome: inactive

## c1ccc2cnncc2c1
[1]
  Potency: inactive
[2]
  Potency: inactive
[3]
  Potency: inactive
[4]
  Potency: inactive
[5]
  Potency: inactive
[6]
  Potency: inactive
[7]
  outcome: inactive
[8]
  outcome: inactive
[9]
  Potency: inactive
[10]
  outcome: inactive

## C=C(C)C1CC=C(C)C(O)C1 (stereo not given)
[1]
  Potency: inactive
[2]
  Potency: inactive
[3]
  Potency: inactive
[4]
  Potency: inactive
[5]
  Potency: inactive
[6]
  Potency: inactive
[7]
  outcome: inactive
[8]
  outcome: inactive
[9]
  Potency: inactive
[10]
  outcome: inactive

## O=[N+]([O-])c1ccc(Oc2ccc([N+](=O)[O-])cc2)cc1
[1]
  Potency: inactive
[2]
  Potency: inactive
[3]
  Potency: inactive
[4]
  Potency: inactive
[5]
  Potency: inactive
[6]
  Potency: 5.57 µM (active)
[7]
  outcome: inactive
[8]
  outcome: inactive
[9]
  Potency: inactive
[10]
  outcome: inactive

## Nc1nc(F)nc2c1ncn2[C@@H]1O[C@H](CO)[C@@H](O)[C@@H]1O
[1]
  Potency: 13.3 µM (active) and 8.41 µM (active)
[2]
  Potency: inactive
[3]
  Potency: inactive
[4]
  Potency: inactive
[5]
  Potency: inactive
[6]
  Potency: inactive
[7]
  outcome: inactive
[8]
  outcome: inactive
[9]
  Potency: inactive
[10]
  outcome: inactive

## CSc1nc(NC2CC2)nc(NC(C)(C)C)n1
[1]
  Potency: inactive
[2]
  Potency: inactive
[3]
  Potency: inactive
[4]
  Potency: inactive
[5]
  Potency: inactive
[6]
  Potency: 8.63 µM (active)
[7]
  outcome: inactive
[8]
  outcome: inactive
[9]
  Potency: inactive
[10]
  outcome: inactive

## CCCCC1CCCCC(=O)O1 (stereo not given)
[1]
  Potency: inactive
[2]
  Potency: inactive
[3]
  Potency: inactive
[4]
  Potency: inactive
[5]
  Potency: inactive
[6]
  Potency: inactive
[7]
  outcome: inactive
[8]
  outcome: inactive
[9]
  Potency: inactive
[10]
  outcome: inactive

## COc1cccc(Br)c1
[1]
  Potency: inactive
[2]
  Potency: inactive
[3]
  Potency: inactive
[4]
  Potency: inactive
[5]
  Potency: inactive
[6]
  Potency: inactive
[7]
  outcome: inactive
[8]
  outcome: inactive
[9]
  Potency: inactive
[10]
  outcome: inactive

## Nc1ccc2cc(S(=O)(=O)O)ccc2c1
[1]
  Potency: inactive
[2]
  Potency: inactive
[3]
  Potency: inactive
[4]
  Potency: inactive
[5]
  Potency: inactive
[6]
  Potency: inactive
[7]
  outcome: inactive
[8]
  outcome: inactive
[9]
  Potency: 31.6 µM [fluorescent] (active)
[10]
  outcome: inactive

## NC(=O)c1ncn([C@@H]2O[C@H](CO)[C@@H](O)[C@H]2O)c1N
[1]
  Potency: inactive
[2]
  Potency: inactive
[3]
  Potency: inactive
[4]
  Potency: inactive
[5]
  Potency: inactive
[6]
  Potency: inactive
[7]
  outcome: inactive
[8]
  outcome: inactive
[9]
  Potency: inactive
[10]
  outcome: inactive

## Cc1cc(C)cc(OCC2CNC(=O)O2)c1 (stereo not given)
[1]
  Potency: inactive
[2]
  Potency: inactive
[3]
  Potency: inactive
[4]
  Potency: inactive
[5]
  Potency: inactive
[6]
  Potency: inactive
[7]
  outcome: inactive
[8]
  outcome: inactive
[9]
  Potency: inactive
[10]
  outcome: inactive

## C=CCSCC1Nc2cc(Cl)c(S(N)(=O)=O)cc2S(=O)(=O)N1 (stereo not given)
[1]
  Potency: inactive
[2]
  Potency: inactive
[3]
  Potency: inactive
[4]
  Potency: inactive
[5]
  Potency: inactive
[6]
  Potency: inactive
[7]
  outcome: inactive
[8]
  outcome: inactive
[9]
  Potency: inactive
[10]
  outcome: inactive

## CCC(C(=O)NC(N)=O)c1ccccc1 (stereo not given)
[1]
  Potency: inactive
[2]
  Potency: inactive
[3]
  Potency: inactive
[4]
  Potency: inactive
[5]
  Potency: inactive
[6]
  Potency: inactive
[7]
  outcome: inactive
[8]
  outcome: inactive
[9]
  Potency: inactive
[10]
  outcome: inactive

## COc1ccc(NC(C)=O)cc1
[1]
  Potency: inactive
[2]
  Potency: inactive
[3]
  Potency: inactive
[4]
  Potency: inactive
[5]
  Potency: inactive
[6]
  Potency: inactive
[7]
  outcome: inactive
[8]
  outcome: inactive
[9]
  Potency: inactive
[10]
  outcome: inactive

## CC(=O)NC(Cc1ccccc1)C(=O)O (stereo not given)
[1]
  Potency: inactive
[2]
  Potency: inactive
[3]
  Potency: inactive
[4]
  Potency: inactive
[5]
  Potency: inactive
[6]
  Potency: inactive
[7]
  outcome: inactive
[8]
  outcome: inactive
[9]
  Potency: inactive
[10]
  outcome: inactive

## CCCCCN(CCCCC)C(=O)C(CCC(=O)O)NC(=O)c1ccc(Cl)c(Cl)c1 (stereo not given)
[1]
  Potency: inactive
[2]
  Potency: inactive
[3]
  Potency: inactive
[4]
  Potency: inactive
[5]
  Potency: inactive
[6]
  Potency: inactive
[7]
  outcome: inactive
[8]
  outcome: inactive
[9]
  Potency: inactive
[10]
  outcome: inactive

Source: PubChem BioAssay (Tox21)
